Assay results from PubChem BioAssay (NCATS).
The other results are listed elsewhere or left out. Results filed as inconclusive are left out. Active and inactive are the calls of the source. Calls follow the shape of the full dose curve.

These molecules were tested against Polyprotein P1234 (Chikungunya virus (strain S27-African prototype)) (UniProt Q8JUX6) (assay: Selectivity profile for inhibitors of NSP2Pro chikungunya virus (CHIKV): Full length NSP2 enzyme counterscreen (CHIKV-NSP2) (AID 1964101; also: nearly all actives have a fitted effect of over 65% in size)). Details: Full-length CHIKV NSP2 protease enzymatic counterscreen; series mostly up to 50.7 µM.
From the text: PI: Natalia J. Martinez Ph.D.
National Center for Advancing Translational Sciences (NCATS),
National Institute of Health (NIH), Rockville, Maryland
Chikungunya virus (CHIKV) is a mosquito-borne RNA virus that has emerged as one of the most important global arboviral threats in the last decade. Although the first CHIKV vaccine has recently been FDA approved for use in healthy adults at increased risk, to date, there are no available antiviral drugs for CHIKV infection. CHIKV nsP2 protease plays a crucial role in the processing of the viral polypeptide precursor to release enzymes required for viral replication, thus making it a promising drug target for antiviral discovery. Here, we established a high-throughput pipeline to identify small molecule inhibitors of nsP2 proteolytic activity. The pipeline is composed of a suite of 1,536-well in vitro assays to support quantitative high-throughput (qHTS) screening campaigns. Specifically, we developed a fluorescence resonance energy transfer (FRET)-based assay using a fluorogenic peptide substrate encompassing an endogenous cleavage site and purified recombinant protease domain (nsP2pro). Using this assay, we interrogated ~37,000 small molecules, including those in drug repurposing libraries as well as chemically diverse and medicinal chemistry-friendly compounds. Hits were selected for follow-up validation against full-length nsP2 and an additional peptide. FRET-based 1,536-well assays for papain, hepatitis C virus NS3-4A, and human furin proteases were implemented to characterize compound selectivity. […] Novel compounds were identified to be potential nsP2 inhibitors and molecular docking analyses were performed to explain the binding mode of selected hits. In vitro antiviral activity was evaluated for a subset of compounds using a high-throughput CHIKV infection assay. To our knowledge, the pipeline presented here is unprecedented for CHIKV antiviral discovery research.
PROTOCOL TABLE (as described by Inglese J, Shamu CE and Guy RK. 2007)
SEQUENCE No. (e.g., 1, 2, 3, etc.); […] (e.g., Cells, Incubation, Reagent, etc.); VALUE; DESCRIPTION.
1; Control / Compound; 20 nL; Echo 655 acoustic dispenser, Greiner 1536-well solid bottom black plate.
2; Enzyme; 4 uL; BioRAPTR FRD liquid dispenser (Beckman Coulter).
3; Incubation; 15 min; room temperature.
4; Reagent; 4 uL; 2.5 uM Peptide 2 substrate.
5; Incubation; 1 hr; room temperature.
6; Detection; Fluorescence; WiewLux microplate reader (PerkinElmer), 525 nm excitation, 598/25 nm emission.
NOTES (numbers refer to sequence numbers above).
1. Briefly, 20 nL DMSO, positive control ZnAc (20nM final concentration), and test compounds were transferred into a 1,536-well solid bottom black plate (789176-F, Greiner One) via Echo 655 acoustic dispenser (Beckman Coulter). For primary screens, compounds were tested at 7 concentrations, 1:3 dilution points ranging from 25 uM to 34 nM. Follow-up confirmatory screens were carried out at 11 concentrations, 1:3 dilution points from 25 uM to 0.42 nM.
2. Four uL NSP2 full length enzyme mix (150 nM final concentration) in 10 mM Tris-HCl pH 8.0 with 0.01% Tween 20 assay buffer was dispensed into the plate using a BioRAPTR FRD liquid dispenser (Beckman Coulter).
3. The plate was incubated at room temperature (protected from light) for 15 min
4. Four microliter of peptide 2 substrate (2.5 uM final concentration) in assay buffer was added to the plate.
5. After 1 hour, plates were immediately read on a ViewLux high-throughput CCD imager (Exposure = 10 sec, Gain = High, Speed = Slow, Binning = 2X). The above assay was also incorporated in the NCATS HTS facility41, which allowed for robotic liquid and compound dispensing, microplate handling, and fluorescence reading.
Inglese J, Shamu CE and Guy RK, Reporting data from high throughput screening of small molecule libraries, Nature Chemical Biology, 2007, 3(8): 438-441. doi.org/10.1038/nchembio0807-438.
Potency is read from the fitted curve at half-maximal effect.

Sequence of Polyprotein P1234 (Chikungunya virus (strain S27-African prototype)) (Q8JUX6 whole entry, looked up): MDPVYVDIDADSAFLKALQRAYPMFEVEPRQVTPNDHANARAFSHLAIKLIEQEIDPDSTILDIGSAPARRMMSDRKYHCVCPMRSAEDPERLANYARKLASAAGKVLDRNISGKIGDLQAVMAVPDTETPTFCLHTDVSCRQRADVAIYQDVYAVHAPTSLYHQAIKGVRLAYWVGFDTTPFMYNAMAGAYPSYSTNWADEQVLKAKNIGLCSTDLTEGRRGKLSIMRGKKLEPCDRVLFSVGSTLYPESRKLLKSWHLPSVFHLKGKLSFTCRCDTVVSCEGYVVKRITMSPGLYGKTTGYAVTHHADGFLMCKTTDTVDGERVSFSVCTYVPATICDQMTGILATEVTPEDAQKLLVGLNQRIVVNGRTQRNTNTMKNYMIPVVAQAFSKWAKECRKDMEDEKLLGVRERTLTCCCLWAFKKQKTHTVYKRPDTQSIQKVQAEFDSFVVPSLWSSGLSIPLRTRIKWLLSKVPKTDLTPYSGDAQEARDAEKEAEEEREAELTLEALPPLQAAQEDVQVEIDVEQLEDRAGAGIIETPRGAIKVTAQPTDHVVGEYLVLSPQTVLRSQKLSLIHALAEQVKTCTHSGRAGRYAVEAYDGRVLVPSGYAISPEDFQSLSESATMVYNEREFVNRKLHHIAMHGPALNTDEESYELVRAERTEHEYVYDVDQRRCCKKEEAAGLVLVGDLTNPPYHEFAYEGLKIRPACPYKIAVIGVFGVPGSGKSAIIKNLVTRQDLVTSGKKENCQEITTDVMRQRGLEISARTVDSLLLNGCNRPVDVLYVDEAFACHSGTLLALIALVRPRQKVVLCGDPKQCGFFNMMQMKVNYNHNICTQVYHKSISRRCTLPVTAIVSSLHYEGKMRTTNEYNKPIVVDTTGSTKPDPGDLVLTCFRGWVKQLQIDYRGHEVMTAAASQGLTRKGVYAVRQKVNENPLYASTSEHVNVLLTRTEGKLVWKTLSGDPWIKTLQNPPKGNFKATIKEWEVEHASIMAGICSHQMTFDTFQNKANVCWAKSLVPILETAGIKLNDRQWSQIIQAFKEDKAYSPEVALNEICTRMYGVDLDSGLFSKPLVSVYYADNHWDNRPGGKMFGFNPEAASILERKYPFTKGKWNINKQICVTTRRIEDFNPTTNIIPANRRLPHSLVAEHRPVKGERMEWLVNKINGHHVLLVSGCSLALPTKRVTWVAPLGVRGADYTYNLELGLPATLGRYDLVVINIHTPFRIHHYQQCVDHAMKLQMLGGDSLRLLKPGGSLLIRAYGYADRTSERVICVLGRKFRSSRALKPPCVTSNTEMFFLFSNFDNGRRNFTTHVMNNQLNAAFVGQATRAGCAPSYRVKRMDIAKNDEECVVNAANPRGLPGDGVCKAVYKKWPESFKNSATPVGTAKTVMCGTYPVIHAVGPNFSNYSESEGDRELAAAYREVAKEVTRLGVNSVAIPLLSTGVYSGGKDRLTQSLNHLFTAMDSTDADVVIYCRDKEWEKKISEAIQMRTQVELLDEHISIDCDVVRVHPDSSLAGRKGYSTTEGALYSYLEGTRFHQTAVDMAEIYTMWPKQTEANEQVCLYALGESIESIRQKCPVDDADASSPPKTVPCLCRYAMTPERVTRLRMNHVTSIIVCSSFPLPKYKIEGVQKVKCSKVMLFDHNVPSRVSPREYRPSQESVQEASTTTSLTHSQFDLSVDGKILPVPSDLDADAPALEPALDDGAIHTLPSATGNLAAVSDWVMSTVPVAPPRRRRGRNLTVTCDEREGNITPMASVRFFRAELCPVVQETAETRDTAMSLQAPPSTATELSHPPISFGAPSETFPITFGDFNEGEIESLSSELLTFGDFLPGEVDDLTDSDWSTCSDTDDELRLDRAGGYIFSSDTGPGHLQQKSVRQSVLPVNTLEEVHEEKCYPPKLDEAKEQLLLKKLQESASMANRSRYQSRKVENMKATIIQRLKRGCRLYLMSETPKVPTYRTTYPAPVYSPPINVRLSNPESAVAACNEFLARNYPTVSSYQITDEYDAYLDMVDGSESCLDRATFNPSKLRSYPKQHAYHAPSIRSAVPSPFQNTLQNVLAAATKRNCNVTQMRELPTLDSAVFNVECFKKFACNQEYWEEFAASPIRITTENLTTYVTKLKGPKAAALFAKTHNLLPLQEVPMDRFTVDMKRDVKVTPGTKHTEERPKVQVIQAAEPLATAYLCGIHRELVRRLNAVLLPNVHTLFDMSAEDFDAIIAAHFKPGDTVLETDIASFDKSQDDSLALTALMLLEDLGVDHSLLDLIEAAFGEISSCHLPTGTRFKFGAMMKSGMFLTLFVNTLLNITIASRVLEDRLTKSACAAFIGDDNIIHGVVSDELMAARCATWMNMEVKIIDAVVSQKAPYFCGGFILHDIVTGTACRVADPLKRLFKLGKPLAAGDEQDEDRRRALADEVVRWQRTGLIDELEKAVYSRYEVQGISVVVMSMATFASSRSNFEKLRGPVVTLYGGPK

Row | SMILES | Potency
1 | N#CSc1cc(SC#N)c(N)nc1N | 1.03 µM (active)
2 | CO[C@]1(NC(=O)CSC(F)F)C(=O)N2C(C(=O)O)=C(CSc3nnnn3CCO)CO[C@H]21 | inactive
3 | C[C@@H]1C[C@@H](O)[C@@]23CO[C@]2(CO)C[C@@H](O)CC3[C@@]12CC(c1ccoc1)OC2=O (some centres undefined) | inactive
4 | CCC(C)C(=O)OC1C(C)C2(O)C(C=C(CO)CC3(O)C(=O)C(C)=CC32)C2C(C)(C)C12OC(=O)C(C)C (centres undefined) | inactive
5 | CCOc1ccc(N(Cc2ccccc2)C(=O)c2nc(S(C)(=O)=O)ncc2Cl)cc1 | 14.6 µM (active)
6 | Cn1nnnc1Sc1ncnc2n[nH]c(-c3cccc(S(C)(=O)=O)c3)c12 | 15.8 µM (active)
7 | C=CC(=O)c1ccc2ccccc2c1 | 11.6 µM (active)
8 | COC([CH2][Hg])CNC(=O)c1ccccc1OCC(=O)O (centres undefined) | 18.3 µM (active)
9 | Oc1ccc(OC2CCCCO2)cc1 (centres undefined) | inactive
